Laboratory results taken from PubChem BioAssay.
Inconclusive results are not listed. Active and inactive are the calls of the source.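 Rule for the calls, unless noted: active = RAM network inhibition above 8.4% in each of two replicates, 3 SD over the compound average; inconclusive = above 8.4% inhibition in only one replicate; inactive = 8.4% inhibition or less in each replicate.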

Assays:
[1] = Her2 expression decrease, cell viability multiplex – SKBR3 breast tumor cells, AlphaScreen, ATP viability, primary screen (AID 461;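 active = Her2 level under about 52% in both replicate screens, with viability over 70% of control, limit read from the data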;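 for Her2 level: lower value means less Her2 protein in the cells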;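 for viability: percent of carrier control wells set as 100% viability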); conditions: SKBR3 Her2 protein level, 18-24 h, measured here: SKBR3 viability, ATP luminescence, at 10 µM
[2] = biological target: Receptor tyrosine-protein kinase erbB-2 (Homo sapiens) (UniProt P04626); test: as above; conditions: 18-24 h, at 10 µM, stronger effect = lower value
Receptor tyrosine-protein kinase erbB-2 (Homo sapiens), sequence (P04626 whole entry, looked up): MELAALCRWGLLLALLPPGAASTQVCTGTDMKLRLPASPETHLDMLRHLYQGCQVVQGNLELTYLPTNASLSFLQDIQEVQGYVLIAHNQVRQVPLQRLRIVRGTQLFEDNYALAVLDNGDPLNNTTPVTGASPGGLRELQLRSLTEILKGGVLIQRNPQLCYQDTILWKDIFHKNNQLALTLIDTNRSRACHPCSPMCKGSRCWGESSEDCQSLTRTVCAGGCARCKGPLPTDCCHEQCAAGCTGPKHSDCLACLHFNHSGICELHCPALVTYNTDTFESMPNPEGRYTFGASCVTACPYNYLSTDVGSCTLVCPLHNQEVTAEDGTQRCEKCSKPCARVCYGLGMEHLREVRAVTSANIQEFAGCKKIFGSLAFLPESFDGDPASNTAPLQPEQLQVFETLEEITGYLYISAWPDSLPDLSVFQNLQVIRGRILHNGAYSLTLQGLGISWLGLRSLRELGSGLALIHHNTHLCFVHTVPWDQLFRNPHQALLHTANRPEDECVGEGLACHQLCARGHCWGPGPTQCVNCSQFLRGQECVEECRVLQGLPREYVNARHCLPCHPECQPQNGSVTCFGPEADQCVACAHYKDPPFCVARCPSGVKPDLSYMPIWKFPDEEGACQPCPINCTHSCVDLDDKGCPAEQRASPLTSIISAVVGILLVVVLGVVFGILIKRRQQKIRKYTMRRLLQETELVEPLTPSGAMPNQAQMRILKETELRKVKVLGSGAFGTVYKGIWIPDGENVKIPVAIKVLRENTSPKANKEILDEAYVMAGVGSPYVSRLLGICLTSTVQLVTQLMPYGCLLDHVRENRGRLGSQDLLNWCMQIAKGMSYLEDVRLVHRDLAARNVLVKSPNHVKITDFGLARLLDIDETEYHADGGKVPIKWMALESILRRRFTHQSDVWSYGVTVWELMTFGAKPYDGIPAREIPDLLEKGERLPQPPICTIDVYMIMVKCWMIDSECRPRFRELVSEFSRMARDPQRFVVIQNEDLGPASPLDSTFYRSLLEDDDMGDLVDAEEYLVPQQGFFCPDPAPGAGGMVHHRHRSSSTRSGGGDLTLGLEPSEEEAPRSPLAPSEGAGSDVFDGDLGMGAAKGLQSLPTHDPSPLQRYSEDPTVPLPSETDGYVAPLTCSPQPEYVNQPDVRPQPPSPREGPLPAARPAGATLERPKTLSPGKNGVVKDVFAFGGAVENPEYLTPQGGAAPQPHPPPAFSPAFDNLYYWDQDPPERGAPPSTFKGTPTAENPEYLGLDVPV

[3] = reduced viability of SK-BR-3 breast cancer cells – cell-based, 24 h, human, pilot screen (AID 572;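 active = viability at or below 10% of carrier control in both of two separate runs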;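 note: compound exposure lasted between 18 and 24 h rather than exactly 24 h; 100% = carrier-treated control wells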); conditions: SK-BR-3 viability, CellTiter-Glo luminescence, at 10 µM, stronger effect = lower value
[4] = HUVEC growth inhibition – cell-based, human, primary screen (AID 575;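 active = viability at or below 30% in both replicate assays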;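 note: 100% = median of untreated cell wells with 0.1% DMSO on each plate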); conditions: HUVEC proliferation, CellTiter-Glo luminescence, 72 h; at 10 µM; stronger effect = lower value
[5] = H69AR cell proliferation blockers – human, duplicate replicates, primary screen (AID 580;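 active = viability at or under a set limit in both replicates, limit being median viability minus 3 SD, cut at about 48% in these data, passing the limit was not always enough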;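 note: 100% = mean luminescence of untreated wells and 0% = no signal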); conditions: H69AR lung tumor cells viability, ATP luminescence, 72 h; at 10 µM; stronger effect = lower value
[6] = MRP1 drug-resistance reversers in H69AR cells – cell-based, doxorubicin co-treatment, pilot screen (AID 601;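 active = viability loss from added drug above about 55%, and viability with drug at most 40%, in both replicates, limit read from the data, passing the limit was not always enough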); conditions: CellTiter-Glo, 72 h, at 10 µM; for differential viability (reversal): stronger effect = higher value
[7] = yeast transport mutant growth inhibition pilot in 384-well plates, post-Golgi transport modulator project (AID 636; in the data active = inhibition above about 31%); conditions: absorbance 615 nm, about 18 h, stronger effect = higher value
[8] = growth suppression of yeast trafficking mutant, preliminary HTS, modulators of trafficking downstream of Golgi apparatus project, 1536-format plate, OD 615 nm (AID 637; in the data active = inhibition above about 30%); conditions: yeast transport mutant growth, absorbance 615 nm, 18 h; stronger effect = higher value
[9] = S. cerevisiae growth inhibition in permissive medium (OD615), pilot counter-assay for S. cerevisiae lifespan shortening project, permissive growth control (AID 705;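 active = growth inhibition above 25% in both replicates, a cutoff set 3 SD above the mean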); conditions: OD615, 24 h, at 10 µM, stronger effect = higher value
[10] = S. cerevisiae growth inhibition in restrictive medium, OD615, pilot screen, restrictive growth control, yeast lifespan reduction project (AID 706;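 active = growth inhibition above a set limit, 3 SD over mean compound inhibition, in both replicates, cut at about 43% in these data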;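 note: modified DeaD lifespan yeast strain shifted to restrictive glucose medium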); conditions: OD615, 48 h, at 10 µM, stronger effect = higher value
[11] = doxorubicin toxicity protection in MRP-1 cells – H69AR cells, CellTiter-Glo, duplicate, MRP-1 activator project, pilot screen (AID 807;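 active = viability increase at or above a cutoff of the median across tested compounds plus 3 SD, cut at about 8.5% in these data, passing the limit was not always enough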;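 note: compound pretreatment 18-22 h then 72 h combined with doxorubicin; 0% = doxorubicin alone and 100% = vehicle without doxorubicin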); conditions: H69AR viability with doxorubicin, CellTiter-Glo luminescence; at 10 µM; stronger effect = higher value
[12] = viability of PTEN-null HCT116 cells – cell-based, HCT116 clonal line, CellTiter-Glo, pilot screen (AID 824;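 active = viability at or below 27.92% in each of two runs, the all-compound median minus 4 SD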;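 note: 0% = 20 µM Hyamine control and 100% = vehicle cell control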); conditions: HCT116 PTEN-deleted viability, 60 h, at 10 µM, stronger effect = lower value
[13] = RAM pathway blockade in budding yeast – dse1pr::URA3 reporter, 5-FOA selection, pilot screen (AID 869;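 active = inhibition over a set limit, the all-compound mean plus 3 SD, in both replicate runs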;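 note: 0% = DMSO wells with no growth and 100% = 10 µM 1-NA-PP1 with full growth; RAM network block rescues cells from 5-FOA so hits raise OD615 growth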); conditions: S. cerevisiae dse1pr::URA3 5-FOA growth, OD615, 2 d; at 10 µM; stronger effect = higher value; strain carries analog-sensitive mutant Cbk1 kinase
[14] = RAM signaling pathway blockade in yeast – S. cerevisiae, Pdr1DBD-CYC8 efflux-inhibited sensitized strain, primary screen (AID 1298);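 note: 0% = DMSO untreated cells without growth and 100% = 10 µM 1-NA-PP1 full growth; higher means more yeast growth rescued from 5-FOA killing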; conditions: S. cerevisiae cbk1-as DSE1-URA3 strain, 5-FOA growth OD615, 2 d; at 50 µM; stronger effect = higher value
[15] = viability of HCT116 without oncogenic beta-catenin – human colon tumor cells, pilot screen (AID 823;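 active = cell viability at or below a set limit in both duplicate runs, the limit being the all-compound median minus 4 SD, cut at about 23% in these data, passing the limit was not always enough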;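 note: 0% = wells killed by 20 µM Hyamine and 100% = untreated DMSO cell wells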); conditions: HCT116 beta-catenin knockout viability, CellTiter-Glo, 60 h; at 10 µM; stronger effect = lower value
[16] = H69AR cells + 2 uM doxorubicin, measured here: viability with 2 uM doxorubicin, stronger effect = lower value
[17] = H69AR cells, compound alone cytotoxicity

Compound	viability [1] [%]	Her2 level [2]	viability [3]	viability [4]	viability [5]	differential viability (reversal) ([6]; H69AR cells + 2 uM doxorubicin)	viability [6, 16] [%]	viability [6, 17] [%]	inhibition [7]	inhibition [8]	growth inhibition [9]	growth inhibition [10]	viability increase [11]	viability [12]	inhibition [13]	RAM network inhibition [14]	viability [15]
CCOc1ccc(-c2nnc(N(CC)C(=O)C3CCC3)s2)cc1	87.5	72% (inactive)	87.5% (inactive)	98.5% (inactive)	83.7% (inactive)	5.45% (inactive)	78.3	83.7	-4.21% (inactive)	-3.97% (inactive)	-4.38% (inactive)	7.03% (inactive)	-1.68% (inactive)	84.6% (inactive)	0.825% (inactive)	0.26% (inactive)	
Cc1ccc(N(C(=O)C2CCC(=O)N2)C2(C(=O)NC3CCCCC3)CCCCC2)cc1 (stereo not given)	110	99% (inactive)	110% (inactive)	108% (inactive)	98.4% (inactive)	3.47% (inactive)	94.9	98.4	-0.55% (inactive)	-0.79% (inactive)	-9.55% (inactive)	-6.46% (inactive)	-2.37% (inactive)	92.9% (inactive)	2.28% (inactive)	1.79% (inactive)	
CCSc1oc(-c2ccco2)nc1S(=O)(=O)c1ccccc1	95	93.5% (inactive)	95% (inactive)	93.3% (inactive)	89.3% (inactive)	2.04% (inactive)	87.2	89.3	-5.95% (inactive)	-8.33% (inactive)	-16.4% (inactive)	11.4% (inactive)	-2.68% (inactive)		1.75% (inactive)	1.2% (inactive)	92.7% (inactive)
CN1C(=O)C(O)(CC(=O)c2ccc(F)cc2)c2cc(Br)ccc21 (stereo not given)	85.5	86.5% (inactive)	85.5% (inactive)	76.8% (inactive)	20.1% (active)	-30.8% (inactive)	50.9	20.1	-5.2% (inactive)	2% (inactive)	-8.62% (inactive)	-8.46% (inactive)	-6.12% (inactive)	15.8% (active)	1.45% (inactive)	-0.67% (inactive)	
CC1(C)CC(=O)CC(C2(O)C(=O)N(Cc3ccccc3)c3ccccc32)O1 (stereo not given)	99.5	82.5% (inactive)	99.5% (inactive)	78.3% (inactive)	44% (active)	-12.7% (inactive)	56.7	44	1.2% (inactive)	-4.75% (inactive)	-7.38% (inactive)	4.87% (inactive)	-5.63% (inactive)	44.2% (inactive)	1.98% (inactive)	1.36% (inactive)	
CCOC(=O)c1cc2c(=O)n3ccccc3nc2n(CCCOC)c1=NC(=O)C(C)(C)C	91	92% (inactive)	91% (inactive)	105% (inactive)	83.7% (inactive)	23.1% (inactive)	60.6	83.7	-7.4% (inactive)	-3.17% (inactive)	-11% (inactive)	7.96% (inactive)	-2.09% (inactive)	91.4% (inactive)	2.98% (inactive)	2.11% (inactive)	
CCC(C)(NC(=O)CNC(C)=O)C(=O)NC1CCCCC1 (stereo not given)	130	108% (inactive)	130% (inactive)	105% (inactive)	94% (inactive)	-3.05% (inactive)	97.1	94	-5.48% (inactive)	-9.52% (inactive)	-15.5% (inactive)	-3.8% (inactive)	-1.92% (inactive)	97.7% (inactive)	2.88% (inactive)	-0.83% (inactive)	
O=C(c1cnccn1)N(c1ccccc1)C1(C(=O)NC2CCCC2)CCCCC1	118	106% (inactive)	118% (inactive)	96% (inactive)	99.1% (inactive)	-2.94% (inactive)	102	99.1	-8.77% (inactive)	-1.75% (inactive)	-9.55% (inactive)	-12.1% (inactive)	-1.49% (inactive)	96% (inactive)	1.56% (inactive)	3.39% (inactive)	
Cc1[nH]nc2c1C(C1CC=CCC1)C(C#N)=C(N)O2 (stereo not given)	102	80% (inactive)	102% (inactive)	63.5% (inactive)	96% (inactive)	0.85% (inactive)	95.1	96	0.65% (inactive)	-9.17% (inactive)	1.72% (inactive)	1.64% (inactive)	-5.29% (inactive)		3.08% (inactive)	-0.5% (inactive)	17.6% (active)
CCOC(=O)c1[nH]c(C)c(C(=O)Nc2ccc(C)cc2C)c1C	91.5	92% (inactive)	91.5% (inactive)	54.8% (inactive)	22.2% (active)	-28.5% (inactive)	50.7	22.2	-3.72% (inactive)	-3.5% (inactive)	-12.6% (inactive)	-5.29% (inactive)	-6.07% (inactive)	32.8% (inactive)	1.79% (inactive)	0.04% (inactive)	
